Inconclusive results are not listed. Active and inactive are the calls of the source. Calls come from the whole dose curve; as a rule, active = well fitted cell-killing curve with a large enough effect in the repeat runs; inconclusive = weak or mixed curves; inactive = flat fitted curve, though single readings scatter.
% is set by controls: 0 for no effect and ±100 for the full control effect.

A short description of this test: qHTS RealTime-Glo MT Cell Viability Assay in HepG2 cells - 24 hour (AID 1224867). Note: nearly all actives have a fitted effect of over 50% in size. The settings on record: RealTime-Glo luminescence; series mostly up to 76.8 µM; activity change, negative = cytotoxicity: at the top concentration. From the text: U.S. Tox21 Program National Center for Advancing Translational Sciences [NCATS] NIH Chemical Genomics Center [NCGC] U.S. Environmental Protection Agency [EPA] National Institutes of Environmental Health Sciences [NIEHS] National Toxicology Program [NTP] U.S. Food and Drug Administration [FDA] Tox21 Assay Overview: Measure of cell viability is critical in the cell-base assay. Analysis of cell viability is necessary for the characterization of cell responses to cytotoxic drugs and environmental stress. A RealTime-Glo MT Cell Viability Assay to monitor cell viability in real time of continues cell culture during 40 hours of compound treatment was used to screen Tox21 10K library compounds in HepG2 cells. The RealTime-Glo MT Cell Viability Assay is a nonlytic, homogeneous, bioluminescent method to measure cell viability in real time using a simple, plate-based method. The assay involves adding NanoLuc luciferase and a cell-permeant prosubstrate to cells in culture. Viable cells reduce the proprietary prosubstrate to generate a substrate for NanoLuc luciferase. This substrate diffuses from cells into the surrounding culture medium, where it is rapidly used by the NanoLuc Enzyme to produce a luminescent signal. The signal correlates with the number of viable cells, making the assay well suited for cytotoxicity studies.
Tox21 Assay Protocol Summary: The mixture of HepG2 cell suspension and reagents were dispensed at 600cells/6 ul/well in 1536-well tissue culture treated black solid bottom plates using a Multidrop dispenser. After the assay plates were incubated at a 37 C/5% CO2 incubator for 5 hours, 23 nL of compounds dissolved in DMSO, positive and negative controls was transferred to the assay plate by a pintool work station. The plates were incubated at 37 C for 40 hours. The luminescence intensity were measured at 0h, 8h, 16h, 24h, 32h and 40h time points using ViewLux plate reader during compound treatment.
(In general: In qHTS, concentration-response curves come from the screen itself.)
In the case of `CCCCCCCCCCCCCCCBr`, the “activity change, negative = cytotoxicity” value was -1.04% [at 35.3 µM] (inactive). Take `CC1=CC(=O)/C(=C(/C)O)C(=O)O1`: the “activity change, negative = cytotoxicity” value is 0.498% (inactive).

Take `CCCCCCCCC(CO)CCCCCC` (stereo not given): the “activity change, negative = cytotoxicity” value was 0.0499% (inactive). `C=C(C)C(=O)OCCOc1ccccc1`: the “activity change, negative = cytotoxicity” value was 0.305% (inactive). The figure for `CC(C)c1ccc2c(C(C)C)cc(C(C)C)c(S(=O)(=O)O)c2c1` is 1.37% (inactive); for `N[C@H]1C(O)O[C@H](CO)[C@H](O)[C@@H]1O` (stereo not given in full) it is -0.885% (inactive). Turning to `CC[C@]12CCCN3CCc4c(n(c5ccccc45)C(=O)C1)[C@@H]32`, the “activity change, negative = cytotoxicity” value is -20.9% [at 35.3 µM] (inactive).

Turning to `CC(O)C1CCCCC1` (stereo not given), the “activity change, negative = cytotoxicity” value is -0.0276% (inactive).

As to `O=C(/C=C/c1ccc(O)c(O)c1)O[C@@H]1C[C@](O)(C(=O)O)C[C@@H](O)[C@H]1O`, the “activity change, negative = cytotoxicity” value is -1.36% (inactive). Under `CCCCC(CC)COCCCN` (stereo not given) stands -0.445% (inactive); under `Cc1ccccc1N=Nc1ccc(N=Nc2c(O)ccc3ccccc23)c(C)c1`, 0.36% [at 35.3 µM] (inactive); under `CN(C)C/C=C(/c1ccc(Br)cc1)c1cccnc1`, 0.246% [at 35.3 µM] (inactive). Turning to `C1CCC2OC2C1` (stereo not given), the “activity change, negative = cytotoxicity” value is 0.855% (inactive). Under `CC(=O)N(CC(=O)N(C)C)c1ccccc1` stands 4.66% [at 35.3 µM] (inactive); under `NC[C@H]1O[C@H](O[C@H]2[C@H](O)[C@@H](O[C@H]3O[C@H](CO)[C@@H](O)[C@H](N)[C@H]3O)[C@H](N)C[C@@H]2N)[C@H](O)[C@@H](O)[C@@H]1O`, -0.929% [at 6.97 µM] (inactive); under `CC(CN)CCCN` (stereo not given), -0.513% (inactive).

For `C[C@H](CCC(=O)O)[C@H]1CC[C@H]2[C@@H]3[C@H](O)C[C@@H]4C[C@H](O)CC[C@]4(C)[C@H]3CC[C@]12C`, the “activity change, negative = cytotoxicity” value is 4.28% (inactive). With `Oc1ccc(O)c2c(O)cccc12`, the “activity change, negative = cytotoxicity” value is -0.744% (inactive). Take `C=CC[N+]1([C@H]2C[C@H]3[C@@H]4CC[C@H]5C[C@H](OC(C)=O)[C@@H](N6CCCCC6)C[C@]5(C)[C@H]4CC[C@]3(C)[C@H]2OC(=O)CC)CCCCC1`: the “activity change, negative = cytotoxicity” value is 0.0896% [at 35.3 µM] (inactive). `CN(C(=O)CCCOc1ccc2[nH]c(=O)ccc2c1)C1CCCCC1`: the “activity change, negative = cytotoxicity” value was -11.7% [at 35.3 µM] (inactive). The figure for `COc1ccc(OC)c(OC)c1` is 3.23% (inactive). The figure for `c1ccc(CNCc2ccccc2)cc1` is 2.36% (inactive); for `CN1CCN(C2=Nc3ccccc3Sc3ccc(Cl)cc32)CC1` it is -7.54% [at 35.3 µM] (inactive); for `CC1(C)CCC(C)(C)c2cc(NC(=O)c3ccc(C(=O)O)cc3)ccc21` it is -0.4% [at 35.3 µM] (inactive). As for `O=C(C(=O)c1ccc(Br)cc1)c1ccc(Br)cc1`, the activity change, negative = cytotoxicity was -0.799% [at 15.8 µM] (inactive). Under `CCCCCOC(=O)c1ccc(O)cc1` stands -4.17% (inactive); under `O=C(Cl)c1c(Cl)cccc1Cl`, 0.951% (inactive). The figure for `CCCCCCCCCC=O` is 7.17% (inactive); for `CCN(CC)C(C)=O` it is 0.305% (inactive). `CCCCOc1cc(C(=O)OCCN(CC)CC)ccc1N`: the “activity change, negative = cytotoxicity” value was -1.48% [at 35.3 µM] (inactive).

`NCCCOCCOCCOCCCN`: the “activity change, negative = cytotoxicity” value is -0.296% (inactive). Under `COCCOCCOCCOCCOC` stands -3.75% (inactive); under `Cc1ccc(C(C)c2ccc(C)c(C)c2)cc1C`, -3.4% (inactive). For the compound `COCCO`, the “activity change, negative = cytotoxicity” value was 5.84% (inactive). The figure for `O=C(c1ccc(O)cc1)c1ccc(O)cc1` is -8.06% (inactive); for `CCOC(=S)SSC(=S)OCC` it is 1.88% (inactive); for `O=C(O)COC(=O)Cc1ccccc1Nc1c(Cl)cccc1Cl` it is 0.759% [at 35.3 µM] (inactive). In the case of `C=Cc1c(C)c2cc3[nH]c(cc4nc(cc5nc(cc1[nH]2)C(C)=C5CCC(=O)O)C(CCC(=O)O)=C4C)c(C)c3C=C`, the “activity change, negative = cytotoxicity” value was -4.86% [at 35.3 µM] (inactive).

Turning to `Cc1cc(C)c(S(=O)(=O)O)cc1N=Nc1cc(S(=O)(=O)O)c2ccccc2c1O`, the “activity change, negative = cytotoxicity” value is -21.6% (inactive). As to `CC(=O)[C@@]1(O)CC[C@H]2[C@@H]3C[C@H](C)C4=CC(=O)CC[C@]4(C)[C@H]3CC[C@@]21C`, the “activity change, negative = cytotoxicity” value was -9.85% [at 35.3 µM] (inactive).

These data come from PubChem BioAssay (Tox21).
